A short description of experiment [1]: HepG2 liver cancer cell viability effects, profiling panel, resazurin fluorescence, 24 h, PK04 Diversity Set (AID 1172). Also: test concentration not given here. The conditions noted are these: higher = more signal. In general terms: The colour change of resazurin is a common sign of viable cells or microbes.
The nature of experiment [2]: basal S. cerevisiae growth modulation, no modifier, primary screen, OD600, strain BY4716, 24 h, basal condition (AID 1173). The conditions noted are these: OD600, 24 h, higher = more signal, called active from +8 up or from −8 down.
Experiment [3] can be described thus: MM1S myeloma cell viability, profiling panel, resazurin fluorescence, basal, 24 h, PK04 Diversity Set (AID 1174).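 Also: MM1S multiple myeloma cell line; test concentration not given here.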 To be noted: higher = more signal, called active from +8 up or from −8 down.
Experiment [4] deals with Dihydroorotate dehydrogenase (quinone), mitochondrial (Plasmodium falciparum (isolate 3D7)) (UniProt Q08210). In words: PfDHODH enzyme inhibitors, primary screen, biochemical, C-terminal His tag, absorbance 600 nm (AID 1175).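 Also: recombinant parasite enzyme with a five histidine tag at its C terminus; test concentration not given here.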 To be noted: DCIP absorbance 600 nm, higher = more signal, called active from +8 up or from −8 down.
Chain of Dihydroorotate dehydrogenase (quinone), mitochondrial (Plasmodium falciparum (isolate 3D7)) (Q08210 whole entry, looked up): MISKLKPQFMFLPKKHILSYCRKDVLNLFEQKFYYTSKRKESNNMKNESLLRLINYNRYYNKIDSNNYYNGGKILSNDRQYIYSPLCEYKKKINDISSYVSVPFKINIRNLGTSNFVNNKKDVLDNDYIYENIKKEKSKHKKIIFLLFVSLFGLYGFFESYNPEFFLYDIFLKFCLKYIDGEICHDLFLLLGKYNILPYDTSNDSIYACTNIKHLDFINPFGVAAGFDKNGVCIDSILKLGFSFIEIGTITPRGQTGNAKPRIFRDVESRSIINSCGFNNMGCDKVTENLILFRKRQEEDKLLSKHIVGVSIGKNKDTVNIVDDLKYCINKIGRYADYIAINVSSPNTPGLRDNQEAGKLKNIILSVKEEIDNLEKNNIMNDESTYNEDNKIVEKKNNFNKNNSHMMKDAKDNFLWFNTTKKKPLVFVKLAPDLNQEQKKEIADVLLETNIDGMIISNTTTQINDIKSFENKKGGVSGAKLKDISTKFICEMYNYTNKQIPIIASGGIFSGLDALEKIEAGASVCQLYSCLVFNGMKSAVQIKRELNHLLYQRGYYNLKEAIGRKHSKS
A short description of experiment [5]: P. aeruginosa biofilm formation inhibitors, primary screen, strain PAO1, LB-PBS medium, absorbance 600 nm (AID 1176). Also: test concentration not given here. To be noted: P. aeruginosa PAO1 growth/biofilm, A600, 12 h; higher = more signal.
Experiment [6] can be described thus: S. cerevisiae RM11-1a growth modifiers, primary screen, strain RM11-1a, OD600, basal, 24 h (AID 1177).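 Also: cultures grown under basal conditions with no added stressor; test concentration not given here.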 The conditions noted are these: OD600, 24 h, higher = more signal, called active from +8 up or from −8 down.
Experiment [7] in a line: E. coli acrAB mutant growth effects, primary screen, E. coli filamentation inducers, strain DRC39, OD650, 24 h (AID 1178).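 Also: growth measured as culture turbidity by optical density at 650 nm; test concentration not given here.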 The conditions noted are these: higher = more signal, called active from +8 up or from −8 down.
A short description of experiment [8]: E. coli acrAB mutant growth effects, primary screen, E. coli filamentation inducers, strain DRC39, OD650, 48 h (AID 1179).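 Also: screen aims at cell division blockers that make cells filament.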 To be noted: E. coli DRC39 delta-acrAB growth, higher = more signal, called active from +8 up or from −8 down.
Experiment [9] is described as follows: RPMI8226 myeloma cell viability, profiling panel, resazurin fluorescence, basal, 24 h, PK04 Diversity Set (AID 1180).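 Also: RPMI8826 multiple myeloma cell line at 5000 cells per well; test concentration not given here.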 To be noted: higher = more signal.
In experiment [10] the target is E3 ubiquitin-protein ligase XIAP (Homo sapiens) (UniProt P98170). In words: XIAP binders, primary screen, biophysical, small-molecule microarray, fluorescence 635 nm (AID 1181).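 Also: score merges 667 nm emission and signal to noise over triplicate slides.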 To be noted: small-molecule microarray binding, higher = more signal.
Chain of E3 ubiquitin-protein ligase XIAP (Homo sapiens) (P98170 whole entry, looked up): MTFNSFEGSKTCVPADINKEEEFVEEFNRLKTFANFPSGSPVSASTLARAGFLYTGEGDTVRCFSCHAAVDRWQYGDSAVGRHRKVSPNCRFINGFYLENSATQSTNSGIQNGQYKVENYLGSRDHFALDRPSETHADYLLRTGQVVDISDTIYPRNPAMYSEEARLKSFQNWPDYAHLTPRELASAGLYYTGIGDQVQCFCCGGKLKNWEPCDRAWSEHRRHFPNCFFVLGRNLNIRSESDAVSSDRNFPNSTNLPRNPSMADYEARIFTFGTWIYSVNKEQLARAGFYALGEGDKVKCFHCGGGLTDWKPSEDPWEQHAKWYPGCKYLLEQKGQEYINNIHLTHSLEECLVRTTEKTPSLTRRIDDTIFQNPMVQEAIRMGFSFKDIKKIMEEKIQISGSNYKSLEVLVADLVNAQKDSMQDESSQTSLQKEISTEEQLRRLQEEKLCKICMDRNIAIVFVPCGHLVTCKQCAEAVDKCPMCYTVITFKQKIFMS

Active and inactive are the calls of the source. Unless noted, no rule for the calls is given here.

Consider `C=CC[C@]1(C(N)=O)N=C(c2ccc(OCCCO)cc2)O[C@H]1c1ccccc1`, for which the z-score in experiment [1] is -0.095; in [2] it was -0.496 (inactive); in experiment [3], -0.0113 (inactive); in experiment [5] it was 0.248 (inactive); in experiment [6], -0.412 (inactive); in [7], 0.247 (inactive). In addition, the z-score in experiment [8] is -0.875 (inactive); in [9], -0.52. Besides, the composite z-score is 0.867 (inactive) in [4] and -0.0749 in experiment [10].

In the case of `O=C1O[C@H](c2ccccc2)[C@H](c2ccccc2)N2[C@H]1[C@@H](C(=O)NC[C@H](O)c1ccccc1)[C@]1(C(=O)Nc3ccc(C#CC4=CCCCC4)cc31)[C@H]2c1ccccc1OCCO`, the z-score is -2.02 in [1]; 1.89 (inactive) in experiment [2]; -6.77 (inactive) in experiment [3]; 2.9 (inactive) in experiment [5]; 1.96 (inactive) in experiment [6]; -0.561 (inactive) in [7]. Besides, the z-score is 0.105 (inactive) in experiment [8] and -6.5 in [9]. For the same compound, the composite z-score in [4] is -0.894 (inactive); in experiment [10], -0.144.

Turning to `Cc1ccc([C@H]2C(C(=O)O)=CCN2S(=O)(=O)c2ccc(C)cc2)cc1`, the z-score in experiment [1] was -0.585; in [2], 0.292 (inactive); in experiment [3], -0.81 (inactive); in [5], -0.088 (inactive); in [6] it was -0.114 (inactive); in [7] it was -0.429 (inactive). Further, the z-score in experiment [8] is -0.392 (inactive); in [9] it was -0.325. Besides, the values for the composite z-score in experiment [4] and in experiment [10] were -0.381 (inactive) and 0.296, respectively.

On to `O=C1C2C=CC(C(O)c3ccc(F)cc3)N(Nc3ccc([N+](=O)[O-])cc3)C2C(=O)N1c1ccccc1` (stereo not given), for which the z-score in [1] was 0.349; in experiment [2], 0.579 (inactive); in [3] it was -0.115 (inactive); in [5], 0.862 (inactive); in [6] it was -0.228 (inactive); in experiment [7] it was -1.47 (inactive). The values for the z-score in experiment [8] and in experiment [9] were -0.639 (inactive) and -0.152, respectively. Also, the composite z-score is -0.0421 (inactive) in experiment [4] and 0.135 in experiment [10].

With `O=C1[C@@]23C=C(Br)[C@H](C[C@@H]2COC3)[C@]12CO2`, the z-score in experiment [1] is -0.845; in experiment [2] it was -10.2 (active); in experiment [3], -0.874 (inactive); in [5], 0.732 (inactive); in experiment [6] it was -0.384 (inactive); in experiment [7] it was -0.0135 (inactive). Moreover, the z-score was -0.0637 (inactive) in experiment [8] and -0.741 in experiment [9]. The composite z-score in [4] is -1.91 (inactive); in experiment [10], -0.105.

As to `CC(=O)n1cc(C(O)C2C=CC3C(=O)NC(=O)C3N2Nc2ccccn2)c2ccccc21` (stereo not given), the z-score in experiment [1] is -1.3; in [2], 0.627 (inactive); in experiment [3], -1.67 (inactive); in experiment [5] it was 1.33 (inactive); in experiment [6], 0.605 (inactive); in [7], -0.641 (inactive). Further, the figures for the z-score in experiment [8] and in experiment [9] were -0.109 (inactive) and -1.31, respectively. The composite z-score in experiment [4] is 0.496 (inactive); in [10], 0.07.

On to `CCCC1(C(=O)OC)C=C2C(=C(c3ccccc3)C(=O)C2C)CN1` (stereo not given), for which the z-score in experiment [1] is -0.913; in [2], 0.629 (inactive); in experiment [3], -1.85 (inactive); in experiment [5], 0.246 (inactive); in experiment [6], -0.0834 (inactive); in experiment [7], -0.0785 (inactive). Moreover, the z-score in experiment [8] was -0.181 (inactive); in [9], -0.77. Also, the composite z-score was -1.68 (inactive) in experiment [4] and 0.192 in experiment [10].

`CCN(CC)c1ccc(N2CC=CC34O[C@@H]5C=CCOC(=O)[C@@H]5[C@H]3C(=O)N(CCCCCCO)[C@@H]4C2=O)cc1` (stereo not given in full): the z-score is 1.35 in [1]; -0.532 (inactive) in experiment [2]; 1.27 (inactive) in experiment [3]; -0.152 (inactive) in experiment [5]; -0.5 (inactive) in experiment [6]; 0.918 (inactive) in experiment [7]. Also, the z-score was 0.701 (inactive) in experiment [8] and 1.45 in [9]. The composite z-score is 0.466 (inactive) in [4] and 0.212 in experiment [10].

The values are drawn from PubChem BioAssay.
